The values that follow come from PubChem BioAssay (EPA / NIEHS).

The source made the active and inactive calls. The calls were made as follows: active = hit-call score of the fitted dose curve at least 0.9, where 1 is the maximum; inactive = score below 0.9.

Read-out in the assay: Interleukin 6 (IL6), IL6 (gene 3569)
In words: LTEA_HepaRG_IL6: Life Technologies and Expression Analysis (LTEA) Assay for Interleukin 6 (IL6) using HepaRG (AID 2283509). The following applies: mRNA level, 48 h; actives raise or lower the signal. The protocol: LTEA_HepaRG is a cell based, multiplexed-readout assay that uses HepaRG, a human liver cell line, with measurements taken at 48 hours after chemical dosing on a 96-well plate.LTEA_HepaRG_IL6 is one of 102 assay component(s) measured in the LTEA HepaRG cell culture assay. It is a marker of Inflammation.Data from the assay component LTEA_HepaRG_IL6 was analyzed into 1 endpoint. This assay endpoint, LTEA_HepaRG_IL6, was analyzed with bidirectional fitting relative to DMSO as the negative control and baseline of activity. Using a type of inducible reporter, measures of mRNA induction for gain or loss-of-signal activity can be used to understand regulation of transcription factor activity. To generalize the intended target to other relatable targets, this assay endpoint is annotated to the cytokine intended target family, where the subfamily is interleukins.
A total of 1060 chemcials from the ToxCast library were tested in eight-point concentration-response experiments. Cell culture and cytotoxicity assays were conducted at Thermo Fisher Scientific's Custom Services facility (Madison, WI). A single lot of human HepaRG cells (Thermo Fisher Scientific, Frederick, MD) was used for the cell culture experiments. 96-well format collagen type I coated plates of human HepaRG cells were prepared using established methods. Briefly, cryopreserved HepaRG cells were thawed, plated at a density of approximately 100,000 cells/well in HepaRG Thaw, Plate, and General Purpose media (HPRG770, Thermo Fisher Scientific), and incubated for 48 hours. 0.5% DMSO was selected as vehicle control to balance the requisite need of DMSO in HepaRG cultures to maintain differentiation (for example, baseline metabolism, proportions of hepatocytes vs. cholangiocytes), while enabling further hepatic receptor pathway activation (for example, PXR and CAR) in response to chemical exposure. 48 hours after plating, the culture medium was replaced with HepaRG Serum-Free Incudtion Media. Cells were exposed to each test chemical in duplicate and maintained in CO2 incubators for another 48 hours. Chemical plates were thawed to room temperature and 200x concentrations of treatment groups were prepared. 8-point conentration-reponse curves were made with the highest exposure at 100 uM, followed by half-log dilutions, all in 0.5% DMSO. Each test plate contained variouse controls, induction positive controls (1mM phenobarbital), cytotoxicity positive controls ([…] aflatoxin B1), vehicle controls (0.5% DMSO), and total lysis controls (0.5% DMSO). Cell morphology images were taken using an Essen IncuCyte FLR automated microscope, with six 96-well plates imaged in about 24 minutes. Images were captured and exported and JPEG files. Spent culture media was transfered to black-well plates for the LDH assay, and remaining media was sorted at -80 C for later use. Cells were treated with RLT buffer and frozen until shipped for gene expression analysis. Total RNA was isolated from the cell suspension in 75 uL of Buffer RLT (Qiagen, Germantown, MD 20874) by Quintiles/Expression Analysis (Durham, NC) using a custom isolation procedure. Total RNA from each plate well was transferred to a preamplification plate. Fluidigm's 96.96 Dynamic ArrayTM (Fluidigm, Amsterdam, the Netherlands) technology was used for gene expression analyses by quantitative reverse transcription polymerase chain reaction (qRT-PCR, performed by Quintiles/Expression Analysis, Durham, NC)89. Standard TaqManTM Assays (Applied Biosystems/ThermoFisher Scientific, Foster City, CA) were used to assess the expression of 93 genes selected based on their selectivity and sensitivity to important hepatic receptors known to be modulated by environmental chemicals; importance in human hepatocyte functionality; and hepatotoxicity. […]
Regarding `Clc1ccc(Cl)c(Cl)c1`, the call was inactive.

For `Oc1ccccc1Cl`, the outcome was inactive.

Take `CN(C)c1ccccc1`: the result was inactive.

Turning to `CCCSC(=O)N(CCC)CCC`, the result was inactive.

The AC50 is the concentration giving half of the maximal activity seen. `O=C(O)C1C2CCC(O2)C1C(=O)O` (stereo not given): the AC50 is 16.5 µM (active).

Turning to `COC(=O)c1ccccc1N`, the compound was classed as inactive.

In the case of `Nc1ccc(Cl)cc1N`, the AC50 is 73.4 µM (active).

For `Clc1ccc(C(c2ccc(Cl)cc2)C(Cl)Cl)cc1`, the compound was classed as inactive.

As to `CN(C)c1ccc(C(=O)c2ccc(N(C)C)cc2)cc1`, the call was inactive.

As to `CN(C)C(=O)Nc1ccc(Cl)cc1`, the outcome was inactive.

With `O=C(Oc1ccc(Br)cc1)N1CCN2CCC1CC2`, the call was inactive.

As to `O=Cc1ccco1`, the call was inactive.

Consider `Cc1ccc(N)cc1`, for which the compound was called inactive.

As for `[As]#[In]`, the compound was called inactive.

Consider `c1ccc(NNc2ccccc2)cc1`, for which the call was inactive.

For the compound `CO[C@@H]1[C@H](OC(=O)NC(=O)CCl)CC[C@]2(CO2)[C@H]1[C@@]1(C)O[C@@H]1CC=C(C)C`, the call was inactive.

On to `ClC1=C(Cl)[C@]2(Cl)[C@H]3[C@H]([C@@H]4C=C[C@H]3C4)[C@@]1(Cl)C2(Cl)Cl`, for which the compound was called inactive.

Regarding `ClC1=C(Cl)C2(Cl)C3C(Cl)C=CC3C1(Cl)C2(Cl)Cl` (stereo not given), the compound was called inactive.

As for `CCCCOC(=O)c1ccccc1C(=O)OCc1ccccc1`, the compound was classed as inactive.

Consider `CC(C)(OOC(C)(C)c1ccccc1)c1ccccc1`, for which the compound was called inactive.

Regarding `CCC12COCN1COC2`, the compound was called inactive.

`CCC[CH2][Sn]([Cl])([CH2]CCC)[CH2]CCC`: the AC50 is 2.73 µM (active).

In the case of `O=C(N[C@H](c1ccccc1)[C@@H]1CN2CCC1CC2)c1c(Cl)ccc(C(F)(F)F)c1Cl`, the AC50 is 74.8 µM (active).

In the case of `CC(C)(C)OOC(C)(C)CCC(C)(C)OOC(C)(C)C`, the result was inactive.

For `Nc1ccc(Oc2ccc(N)cc2)cc1`, the outcome was inactive.

In the case of `c1ccc(C2CO2)cc1` (stereo not given), the call was inactive.

For the compound `Clc1ccc(C(c2ccc(Cl)cc2)C(Cl)(Cl)Cl)cc1`, the compound was called inactive.

For `CCCCCOC(=O)c1ccccc1C(=O)OCCCCC`, the outcome was inactive.

On to `CCOc1cccc(C2(N3CCN(c4ccccc4)CC3)CCC(C)CC2)c1` (stereo not given), for which the compound was classed as inactive.

Consider `c1ccc2c(c1)oc1ccccc12`, for which the compound was called inactive.

Consider `CCCCCCCCOC(=O)c1ccc(C(=O)OCCCCCCCC)c(C(=O)OCCCCCCCC)c1`, for which the call was inactive.

As for `Cc1ccc([N+](=O)[O-])cc1`, the compound was called inactive.

As for `CC(C)(C)OOC(=O)c1ccccc1`, the call was inactive.

Consider `O=P(OCCCl)(OCCCl)OCCCl`, for which the call was inactive.

In the case of `[Cl-].[Cl-].[Hg+2]`, the compound was called inactive.

For `CCCCCCCCCCCCCN1CC(C)OC(C)C1` (stereo not given), the outcome was inactive.

As to `O=[N+]([O-])c1ccc(Oc2ccc(Cl)cc2Cl)cc1`, the compound was called inactive.

Consider `c1ccc(N=Nc2ccccc2)cc1`, for which the outcome was inactive.

Turning to `Cc1ccc(N)c(N)c1`, the call was inactive.

As to `C1=Cc2cccc3cccc1c23`, the call was inactive.
